# Reference: the supplement of paper PMC8728848
# This is one part of a sample in which the strongest signals are shown more often than they occur.
# B1: SialidaseA (Arthrobacter ureafaciens) (protein)
# chain: MRSNSTSAPSLVRRAATGVLTCAVSIGLLAGLGLPAQAAPTPPNSPTLPPGSFSETNLAADRTAANFFYRIPALTYLGNDVVLAAWDGRPGSAADAPNPNSIVQRRSTDGGKTWGPVQVIAAGHVADASGPRYGYSDPSYIYDAEANKVFAFFVYSKDQGFGGSQFGNDDADRNVISSAVIESSDAGVTWSQPRLITSVTKPGTSKTNPAAGDVRSNFASSGEGIQLKYGPHKGRLIQQYAGDVRQADGSNKIQAYSVYSDDHGVTWHKGANVGDRMDENKTVELSDGRVLLNSRDNANRGYRKVAVSTDGGATYGPVSQDTELPDPANNGAIARMFPNAAQGSADAKKLIFTNANSKTGRENVSARVSCDDGETWPGVRTIRSGFSAYSTVTRLADGKFGVLYEGNYTDNMPFATFDDAWLNYVCAPLAVPAVNIAPSATQEVPVTVTNQEATTLSGATATVYTPSGWSATTVPVPDVAPGASVTVTVALTAPADASGPRSLNAAFTTADGRVSQFTFTATTPVAPQVGLTITGSAPARDVAANPYQAGDVLGYTLNVKSTANVAANSVPLTGTFDSGFLPPAAPNCRYNNLAAGASYNCTTAKHTITAADMERGYFVPEATFSITSTTTPSLTKTVQFTGAAVALRDGLISADISGARTDVGRDLATRPYAAGELVPYAFTVKNTSPFVEQVVPTAGNFSPFLPAGAGNCRYLSLPAGQSYECATPRHAVTAEEVEQGFFVPDTTWEVSAAGQSTRTYRINGGEVDLLVRDAALSATVVAEWKDADGDRFASAGDPVTFTYTVGNAGNVALTGLEAPDAGISLPFLAPGDTATATREHVLTAADVAGGSLAASAFEATARNGSKEVTATAEGQPLELKVQPAQPSKEPELTVQDLEDQTPPFDLGTAFKYRTGQKVSLAGLEYGQWYYVYLNKTGYRLGWMFPTTGDTVEFILPPEVRNGRDDVVVLDKDGRRVSFDRLQVTPKGEKI
# Columns and labels:
# Assay in all cases: glycan array binding signal (z-score within array); higher = stronger binding
# Conditions in all cases: glycan notation: IUPAC condensed, linker removed
# [1] = target: Man(a1-3)[Man(a1-6)]Man(a1-6)[Man(a1-3)]Man(b1-4)GlcNAc(b1-4)GlcNAc
# In short: (§1)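 Glycan array binding is given as a within-array Z-score, which can be read as non-binding when negative. The arrays, 3228 of them, came from the Consortium for Functional Glycomics database and were retained only where the protein sequence was available. Z-scores were averaged across arrays of the same protein sequence at different concentrations or buffers and across linkers.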
# [2] = target: Neu5Ac(a2-3)Gal(b1-3)GlcNAc(b1-3)GalNAc
# In short: as §1
# [3] = target: Neu5Ac(a2-3)Gal(b1-4)GlcNAc(b1-2)Man(a1-3)[Neu5Ac(a2-3)Gal(b1-4)GlcNAc(b1-2)Man(a1-6)]Man(b1-4)GlcNAc(b1-4)GlcNAc
# In short: as §1
# [4] = target: Neu5Ac(a2-3)Gal(b1-4)GlcNAc(b1-2)Man(a1-3)[Neu5Ac(a2-3)Gal(b1-4)GlcNAc(b1-2)Man(a1-6)]Man(b1-4)GlcNAc(b1-4)[Fuc(a1-6)]GlcNAc
# In short: as §1
# [5] = target: Neu5Ac(a2-3)Gal(b1-4)GlcNAc(b1-3)Gal(b1-4)GlcNAc(b1-2)Man(a1-3)[Neu5Ac(a2-3)Gal(b1-4)GlcNAc(b1-3)Gal(b1-4)GlcNAc(b1-2)Man(a1-6)]Man(b1-4)GlcNAc(b1-4)GlcNAc
# In short: as §1
# [6] = target: Neu5Ac(a2-3)Gal(b1-4)GlcNAc(b1-3)Gal(b1-4)GlcNAc(b1-3)GalNAc
# In short: as §1
# [7] = target: Neu5Ac(a2-3)Gal(b1-4)GlcNAc(b1-3)[Neu5Ac(a2-3)Gal(b1-4)GlcNAc(b1-6)]GalNAc
# In short: as §1
# [8] = target: Neu5Ac(a2-3)Gal(b1-4)[Fuc(a1-3)]GlcNAc(b1-3)Gal(b1-4)GlcNAc
# In short: as §1
# [9] = target: Neu5Ac(a2-3)Gal(b1-4)[Fuc(a1-3)]GlcNAc(b1-3)GalNAc
# In short: as §1
# [10] = target: Neu5Ac(a2-3)[GalNAc(b1-4)]Gal(b1-4)GlcNAc
# In short: as §1
# [11] = target: Neu5Ac(a2-6)Gal(b1-4)GlcNAc(b1-2)Man(a1-3)Man(b1-4)GlcNAc(b1-4)GlcNAc
# In short: as §1
# [12] = target: Neu5Ac(a2-6)Gal(b1-4)GlcNAc(b1-2)Man(a1-3)[Man(a1-6)]Man(b1-4)GlcNAc(b1-4)GlcNAc
# In short: as §1
# [13] = target: Neu5Ac(a2-6)Gal(b1-4)GlcNAc(b1-2)Man(a1-3)[Neu5Ac(a2-3)Gal(b1-4)GlcNAc(b1-2)Man(a1-6)]Man(b1-4)GlcNAc(b1-4)GlcNAc
# In short: as §1
# [14] = target: Neu5Ac(a2-6)Gal(b1-4)GlcNAc(b1-2)Man(a1-3)[Neu5Ac(a2-6)Gal(b1-4)GlcNAc(b1-2)Man(a1-6)]Man(b1-4)GlcNAc(b1-4)[Fuc(a1-6)]GlcNAc
# In short: as §1
# [15] = target: Neu5Ac(a2-6)Gal(b1-4)GlcNAc(b1-2)Man(a1-6)Man(b1-4)GlcNAc(b1-4)GlcNAc
# In short: as §1
# [16] = target: Neu5Ac(a2-6)Gal(b1-4)GlcNAc(b1-2)Man(a1-6)[Gal(b1-4)GlcNAc(b1-2)Man(a1-3)]Man(b1-4)GlcNAc(b1-4)GlcNAc
# In short: as §1
# [17] = target: Neu5Ac(a2-6)Gal(b1-4)GlcNAc(b1-2)Man(a1-6)[GlcNAc(b1-2)Man(a1-3)]Man(b1-4)GlcNAc(b1-4)GlcNAc
# In short: as §1
# [18] = target: Neu5Ac(a2-6)Gal(b1-4)GlcNAc(b1-2)Man(a1-6)[Man(a1-3)]Man(b1-4)GlcNAc(b1-4)GlcNAc
# In short: as §1
# [19] = target: Neu5Ac(a2-6)Gal(b1-4)GlcNAc(b1-3)Gal(b1-4)GlcNAc(b1-3)[Neu5Ac(a2-6)Gal(b1-4)GlcNAc(b1-3)Gal(b1-4)GlcNAc(b1-6)]GalNAc
# In short: as §1
# [20] = target: Neu5Ac(a2-6)Gal(b1-4)GlcNAc(b1-3)Gal(b1-4)[Fuc(a1-3)]GlcNAc(b1-3)Gal(b1-4)[Fuc(a1-3)]GlcNAc
# In short: as §1
# [21] = target: Neu5Ac(a2-6)Gal(b1-4)GlcNAc(b1-3)[Neu5Ac(a2-6)Gal(b1-4)GlcNAc(b1-6)]GalNAc
# In short: as §1
# [22] = target: Neu5Ac(a2-6)Gal(b1-4)GlcNAc(b1-6)GalNAc
# In short: as §1
# [23] = target: Neu5Ac(a2-6)GlcNAc(b1-4)GlcNAc(b1-4)GlcNAc
# In short: as §1
# [24] = target: Neu5Ac(a2-8)Neu5Ac(a2-3)[Gal(b1-3)GalNAc(b1-4)]Gal(b1-4)Glc
# In short: as §1
# [25] = target: Neu5Gc(a2-3)Gal(b1-4)GlcNAc(b1-3)Gal(b1-4)GlcNAc(b1-2)Man(a1-3)[Neu5Gc(a2-3)Gal(b1-4)GlcNAc(b1-3)Gal(b1-4)GlcNAc(b1-2)Man(a1-6)]Man(b1-4)GlcNAc(b1-4)GlcNAc
# In short: as §1
binder,measurement,setting,value
B1,glycan array binding signal (z-score),[1],-0.278
same,glycan array binding signal (z-score),[2],-0.321
same,glycan array binding signal (z-score),[3],-0.915
same,glycan array binding signal (z-score),[4],3.28
same,glycan array binding signal (z-score),[5],0.256
same,glycan array binding signal (z-score),[6],-0.013
same,glycan array binding signal (z-score),[7],1.16
same,glycan array binding signal (z-score),[8],2.56
same,glycan array binding signal (z-score),[9],1.91
same,glycan array binding signal (z-score),[10],0.486
same,glycan array binding signal (z-score),[11],3.4
same,glycan array binding signal (z-score),[12],3.4
same,glycan array binding signal (z-score),[13],2.86
same,glycan array binding signal (z-score),[14],3.44
same,glycan array binding signal (z-score),[15],3.28
same,glycan array binding signal (z-score),[16],3.95
same,glycan array binding signal (z-score),[17],3.32
same,glycan array binding signal (z-score),[18],3.29
same,glycan array binding signal (z-score),[19],3.49
same,glycan array binding signal (z-score),[20],3.65
same,glycan array binding signal (z-score),[21],3.9
same,glycan array binding signal (z-score),[22],-0.534
same,glycan array binding signal (z-score),[23],-0.274
same,glycan array binding signal (z-score),[24],-0.131
same,glycan array binding signal (z-score),[25],1.3
